# Source: PubChem BioAssay AID686979 (National Center for Advancing Translational Sciences (NCATS), 2013)
# In all, about 420,000 compounds went through this assay and about 50,000 (12%) were called active. About 26% were inconclusive and are not listed. Shown is part of a subset that was picked to be rich in actives. Values without a mark were called inactive. Calls follow the shape of the dose curve; as a rule, active = well fitted inhibition curve with a large enough effect; inconclusive = small, poorly fitted or top-dose-only effect; inactive = flat fitted curve, though single readings scatter.
# Assay: qHTS for Inhibitors of human tyrosyl-DNA phosphodiesterase 1 (TDP1): qHTS in cells in presence of CPT; also: nearly all actives have a fitted effect of over 55% in size
# Settings: chicken DT40 Tdp1-/-;hTDP1 cells + 20 nM CPT, ATP luminescence, 48 h; series mostly up to 46.2 µM; activity change, negative = growth inhibition: at the top concentration
# In short: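 Cell growth measured by CellTiter-Glo luminescence after a minimum 48 h, 37 C compound exposure with 20 nM CPT in Tdp1-knockout DT40 cells stably expressing hTDP1, seeded 400/well; qHTS titration format.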
# % is scaled to controls: 0 for no effect and ±100 for the full control effect; potency is read from the fitted curve at half-maximal effect.
SMILES,"activity change, negative = growth inhibition",Potency
O=C(c1ccc2c(c1)C(=O)N(Cc1ccncc1)C2=O)N1CCN(S(=O)(=O)c2ccc(OC(F)(F)F)cc2)CC1,0.443%,
COc1ccc(NC(=O)c2cc(-c3cc(OC)c(OC)c(OC)c3)nc3ccccc23)c(OC)c1,,13 µM (active)
Cc1ccc(CN2CCC(CNC(=O)c3cnn(-c4ccccc4Cl)c3C3CCN(C(=O)OC(C)(C)C)CC3)CC2)cc1,,5.8 µM (active)
Cc1cc(C)nc(SC(C)C(=O)N/N=C/c2cccs2)n1 (configuration not stated),-29.3%,
O=C(NN=Cc1ccccc1O)NN=Cc1ccccc1O,,4.11 µM (active)
CCCCC1S/C(=N/N=C/c2cccs2)NC1=O (configuration not stated),-15.9%,
Cc1cc(F)ccc1NS(=O)(=O)c1ccc(-n2cccn2)cc1,,14.6 µM (active)
COC(=O)c1ccc(/C=N/OCC(=O)Nc2cc(F)ccc2F)cc1,11.8%,
CCOC(=O)C1(S(=O)(=O)c2ccc(Cl)cc2)CCN(Cc2ccccc2)CC1,-27.7%,
CCN1C(=O)[C@H]2[C@@H](c3ccc(C)cc3)N3C(=O)N(c4cccc(Br)c4)C(=O)[C@@]3(CC)[C@H]2C1=O,-17.6%,
Cc1ccc(S(=O)(=O)N2CCCCC2)cc1NC(=O)CCNC(=O)c1ccccc1Cl,-14.2%,
Nc1nnc(SCn2nnc3ccccc3c2=O)s1,3.45%,
CC1=CC2=NC(=O)/C(=C/c3coc4ccccc4c3=O)C(=N)N2O1,7.64%,
O=C(Cc1ccc([N+](=O)[O-])cc1)Nc1ccc(C(=O)N2CCOCC2)cc1,-29%,
CC(=O)c1ccc(OC(=O)N2CCOCC2)cc1,-5.46%,
O=c1[nH]c(/C=C/c2cccc(Br)c2)nc2ccccc12,-19.5%,
COc1ccc(-c2onc(C)c2C)cc1S(=O)(=O)NCCc1ccccc1,,20.6 µM (active)
CCOC(=O)c1sc(NC(=O)C2CSC3(C)CCC(=O)N23)nc1C (configuration not stated),6.57%,
COc1cc(OC)c(NC(=O)c2cc(S(=O)(=O)N3CCCC3)cn2C)cc1Cl,1.61%,
CC1CCCCC1NC(=O)COC(=O)Cc1ccc(Cl)cc1 (configuration not stated),-2%,
CCCCCCC(O)(CCN1CCCCC1)c1ccccc1 (configuration not stated),6.69%,
Cc1cnc(CN(C)C(=O)C2CCC(=O)N(CCc3cccc(F)c3)C2)[nH]1 (configuration not stated),1.53%,
CC(=O)Nc1c(-c2ccc(C)cc2)nc2ccc(Cl)cn12,8.94%,
O=C(Nc1ccccc1Cl)N1CCC(CN2CCCC2)CC1,-3.55%,
CCCCN(C(=O)c1ccc(S(=O)(=O)N2CCOCC2)cc1)C1CCS(=O)(=O)C1 (configuration not stated),1.37%,

SMILES,"activity change, negative = growth inhibition",Potency
CC(NC(=S)Nc1ccc(OC(F)F)cc1)c1ccc(F)cc1 (configuration not stated),,14.6 µM (active)
COc1ccc(N(C(=O)c2cccnc2)S(=O)(=O)c2ccc(OC)c(OC)c2)cc1,-24.6%,
COc1ccccc1C(=O)Nc1nc2nc(-c3ccccc3)cc(=O)n2[nH]1,-23.3%,
Cc1cc2nc3n(c2cc1C)CC1CC(C(=O)NCCC(C)C)N(C)C31 (configuration not stated),1.75%,
Cc1nc2ccccc2nc(=O)c1NNc1ccc([N+](=O)[O-])cc1,-28.3%,
CCOC(=O)CN(C(=O)COc1nc(-c2ccccc2)cc(C)c1C#N)c1ccc(F)cc1,-24.9%,
CCOC(=O)C1(C)NC(c2ccco2)C2C(=O)N(c3ccccc3)C(=O)C21 (configuration not stated),2.33%,
COc1ncc2nc(-c3ccc(Cl)cc3)c(=O)n(-c3ccccc3)c2n1,29%,
COc1ccc(/C(O)=C2\C(=O)C(=O)N(Cc3ccco3)C2c2ccc(OC)cc2OC)cc1 (configuration not stated),,29.1 µM (active)
CC(C)CCNC(=O)CCNS(=O)(=O)c1ccc(Cl)cc1,-2.47%,
CC(=O)c1cccc(NC(=O)C2CCCN2S(=O)(=O)c2cccc3nsnc23)c1 (configuration not stated),9.59%,
CC1CCN(C(=O)CSc2nnc(-c3ccco3)n2N)CC1,1.45%,
O=C(NC1CCCCC1)c1ccc(Cn2c(SCc3ccccc3)nc3cccnc32)cc1,-23.4%,
O=C1CSC(=S)N1c1ccc(Cl)c(Cl)c1,-13.3%,
Cc1cc(N/N=C\c2ccc(Br)cc2)nc(-n2nc(C)cc2C)n1,,1.64 µM (active)
O=C(O)c1ccccc1-c1cccc2nncn12,-17.6%,
CCOC(=O)N1CCC(Nc2c(NCCN3CCN(c4cccc(Cl)c4)CC3)c(=O)c2=O)CC1,-3.1%,
COc1ccc(S(=O)(=O)NCC(=O)NCc2cc(=O)n(C)c(=O)n2C)cc1F,2.06%,
CCOc1ccc(NCCC(=O)c2ccc3c(c2)OCO3)cc1,,25.9 µM (active)
CCOC(=O)/C=c1\s/c(=C\c2ccccc2OC)c(=O)n1CC(=O)N1CCOCC1,-24.5%,
Cc1cc(C)n2nc(C(=O)OC(C)C(=O)c3cc(C)c(C)cc3C)nc2n1 (configuration not stated),9.74%,
CCOc1ncccc1C(=O)Nc1ccc2c(c1)OCCO2,-27.3%,
Cc1nc2c(-c3ccccc3)c(C)[nH]n2c(=O)c1Cl,-0.299%,
COc1cc2c(cc1OC)/C(=C/C(=O)c1ccc(NC(C)=O)cc1)NCC2,-0.215%,
CCC(=O)N1CCCc2ccccc21,7.34%,

SMILES,"activity change, negative = growth inhibition",Potency
COc1ccc(NC(=O)CN2C(=O)CSc3ccc(S(=O)(=O)N4CCC(C)CC4)cc32)cc1,-27.1%,
COc1cccc(CNC(C)C(=O)Nc2ccc(S(=O)(=O)N3CCCC3)cc2)c1 (configuration not stated),-18.1%,
Cc1cccc(NC(=O)N2CCN(C)c3ncccc32)c1C,-12.9%,
Cc1c(CNCCc2ccccc2)c(C(=O)O)c(C)n1-c1ccccc1,-21.1%,
Cc1cc(C)cc(NC(=O)C2CCN(c3nc(C)cc(C)n3)CC2)c1,-9.07%,
COc1ccc(NC(=O)C2(C)Cc3c(-c4cccc(NC(C)=O)c4)ccnc3O2)cc1 (configuration not stated),,1.64 µM (active)
COC(=O)Cc1c(O)ccn(Cc2cccc(C(F)(F)F)c2)c1=O,19.8%,
CCCOc1ccccc1C1CC(=O)Nc2cc3c(cc21)OCO3 (configuration not stated),,2.31 µM (active)
Cc1cccc(C)c1NC(=O)C(c1cccc(F)c1)N1CCN(C)CC1 (configuration not stated),-28.4%,
COc1ccc(C(=O)N(C)Cc2ccc(OC)c(OC)c2OC)cc1S(=O)(=O)N1CCOCC1,-1.37%,
OC(COCC1COc2ccccc2O1)CN1CCN(c2ccc(F)cc2)CC1 (configuration not stated),,13 µM (active)
COc1ccc(-c2c3c(=O)n(C)c(=O)n(C)c3cn2-c2cccc(OC)c2)cc1,,29.1 µM (active)
CC(=O)c1sc(N2C(=O)c3oc4ccccc4c(=O)c3C2c2ccc(C)cc2)nc1C (configuration not stated),7.1%,
CCOC(=O)Cc1csc(NC(=O)C(C)(C)C)n1,-0.25%,
COc1ccc(OC)c(C(C)NC(=S)Nc2ccc(S(=O)(=O)Nc3ncccn3)cc2)c1 (configuration not stated),3.28%,
Nc1ccc2c(c1)C(O)c1ccc(Cl)cc1-2 (configuration not stated),9.47%,
C[C@@H]1CN([C@H](C)CO)C(=O)CCCn2nncc2CO[C@@H]1CN(C)S(=O)(=O)c1cccc(C#N)c1,-19.4%,
O=C(Oc1cc(OC(=O)c2ccccc2)c2c(c1)OC(c1ccc(OC(=O)c3ccccc3)c(OC(=O)c3ccccc3)c1)[C@@H](OC(=O)c1ccccc1)C2)c1ccccc1 (some centres not stated),11.4%,
CN(C)c1ccc(-c2nnc(-c3cccnc3)o2)cc1,-14.5%,
CC(Sc1nnc(C2CC2)n1C1CC1)C(=O)Nc1ccc(C(N)=O)cc1 (configuration not stated),-11.7%,
CC1(c2ccccc2)NC(=O)N(CC(=O)N2CC(=O)Nc3ccccc32)C1=O (configuration not stated),30.7%,
COc1ccc(NS(=O)(=O)c2ccc(NC(C)=O)cc2)cc1OC,,9.2 µM (active)
Cc1cccc(N2CCN(c3ccc(C(=O)O)cc3NC(=O)c3ccccc3F)CC2C)c1 (configuration not stated),,23.1 µM (active)
Cc1ccccc1OCC(=O)Nc1c(C(=O)Nc2ccccc2F)oc2ccccc12,-21.4%,
CCc1ccc(C(CNc2nc(C(F)(F)F)nc3ccccc23)N(C)C)cc1 (configuration not stated),,16.4 µM (active)

SMILES,"activity change, negative = growth inhibition",Potency
Cc1noc(C)c1NC(=O)Nc1ccc2c(c1)C(=O)N([C@H](C)CO)C[C@H](C)[C@@H](CN(C)C(=O)Nc1ccc(C(F)(F)F)cc1)O2,-8.79%,
COc1ccc(S(=O)(=O)N2CCC(C(=O)NCc3ccco3)CC2)cc1C,-7.74%,
CC(OC(=O)CCc1nc(=O)c2ccccc2n1C)C(=O)NCc1ccc2c(c1)OCO2 (configuration not stated),5.95%,
CCCNC(=O)c1cc(C2CCCCN2S(=O)(=O)c2cn(C)cn2)on1 (configuration not stated),-22.3%,
CCNC(=O)C1(C)CCCN(C(=O)c2ccc3ccccc3n2)C1 (configuration not stated),-17.1%,
O=C(CN1CCN(Cc2ccccc2)CC1)NC(c1ccccc1)c1ccccc1,,14.6 µM (active)
Cc1ccc(S(=O)(=O)N(CC(=O)Nc2ccc(Cl)cc2Cl)c2ccccc2C)cc1,,18.4 µM (active)
CCOC(=O)N1CCN(C(=O)CSc2nc(=O)n3cccc(C)c3n2)CC1,2.09%,
COc1ccccc1C(=O)Nc1ccnn1C1CCN(C(=O)C(C)(C)C)CC1,-7.39%,
CCCCC1(C(=O)OCC)NC(c2ccc(O)cc2)C2C(=O)N(c3ccccc3)C(=O)C21 (configuration not stated),,14.6 µM (active)
CCSc1nnc(NC(=O)c2cc(=O)c3cc(C)c(C)cc3o2)s1,-1.36%,
CCN(CC(=O)Nc1c(F)cccc1F)C(=O)c1ccc(S(=O)(=O)N2CCCCC2)cc1,-24%,
Cc1cc2cc(CNC(=O)c3cccs3)ccc2[nH]1,-0.633%,
CCOc1ccc(NC(=O)CC2C(=O)N(c3cccc(OC)c3)C(=O)N2C2CCCCC2)cc1 (configuration not stated),-29%,
OCCN1CCN(c2nnc(-c3ccccc3)c3ccccc23)CC1,-7.45%,
CCCCn1c(N)c(N(CC(C)C)C(=O)CN(C)S(=O)(=O)c2ccc(F)cc2)c(=O)[nH]c1=O,12.9%,
CCOC(=O)c1cc(-c2ccc(F)cc2)n(CC(=O)NCc2ccccn2)c1C,-28.4%,
COc1cccc(NC(=O)C2CCCN(c3ncnc4c3nc3n4CCCCC3)C2)c1 (configuration not stated),,20.6 µM (active)
Cc1nc(C)c(-c2nnc(-c3cccc(S(=O)(=O)N(C)C)c3)o2)cc1C(=O)NN,1.5%,
COc1cc(OC)cc(-c2c(C#Cc3ccsc3)c3cc(-c4ccc(OC)cc4F)ccc3n2C)c1,-8.28%,
COc1ccc(OC)c(Nc2nc3ccccc3n3cnnc23)c1,,4.11 µM (active)
CC1C(=O)Nc2ccc(S(=O)(=O)N3CCN(c4ccccc4F)CC3)cc2NC1=O (configuration not stated),,9.2 µM (active)
